Ins promoter up = insulin promoter activators in MIN6 cells, imaging, high-content screening, mouse beta cells. z-score at 5 µM. 190,000 compounds, 0.3% hits. MIN6 insulin promoter-GFP reporter; stronger effect = higher value. AID 1625, 2009;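 active = z-score above 3 at 5 µM with at least 500 cells counted in the well; inconclusive = wells under 500 cells, flagged as cytotoxic or low count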
HCT116 PTEN-null = growth suppression of PTEN-null HCT116, primary screen, cell-based, CellTiter-Glo; HCT116 PTEN-null viability, 60 h; stronger effect = lower value; AID 827, 2007; viability, % at 10 µM; 140,000 compounds, 1.2% hits;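 active = viability at or below a set limit, 4 SD under the median of all tested compounds, cut at about 3.7% in these data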;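 also: PTEN knockout HCT116 line with beta catenin targeted HCT116 as companion control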
Autophagy mod = autophagy modulators in MEF cells, primary screen, imaging, high-content, MEF GFP-LC3. calls only at 10 µM (by protocol). 190,000 compounds, 0.98% hits. MEF GFP-LC3 puncta imaging; test concentration mostly 10 µM;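 active = percentage of spot-positive cells more than 3 SD above its plate mean, without a fluorescence outlier flag or 80% toxicity; inconclusive = no clear call, values can overlap the other calls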;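 also: spot-positive cell cutoff set from DMSO-treated cells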
L major viab = Leishmania major promastigote growth inhibition, primary screen; Leishmania major promastigotes, resazurin fluorescence viability; inhibition, % at 10 µM; 200,000 compounds, 9% hits; AID 1063, 2008; in the data active = inhibition above about 50%;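 also: promastigotes grown with compound for 44 hours at 28 °C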
HCT116 bCat-KO = primary screen for growth suppressors in beta-catenin knockout HCT116 cells (colon tumor, human) | HCT116 beta-catenin knockout viability, CellTiter-Glo, 60 h; stronger effect = lower value | viability, % at 10 µM | 140,000 compounds, 1.5% hits | AID 818, 2007;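 active = viability at or under a set limit, the compound median less 4 SD, cut at about 6% in these data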;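 also: 0% = Hyamine 1622 control at 20 µM and 100% = untreated cell control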
INS promoter inh = inhibitors of insulin promoter-driven GFP, primary screen, imaging, TRM-6 cells (human fetal islet line), eGFP reporter, cell count; reporter expression induced with tamoxifen; inhibition, % at 2 µM; 130,000 compounds, 0.9% hits; AID 1273, 2008;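 active = inhibition above the mean plus 3 SD, with well images judged a real hit on visual review, cut at about 60% in these data, passing the limit was not always enough; inconclusive = inhibition over the cutoff but images rejected on review; inactive = inhibition not above the cutoff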
* = called active by the depositor; i = inactive; ? = inconclusive; . = not tested or not shown; + = active, no number. Only some compounds are listed: those with a hit (about 9.6% of all), similar ones and a draw of the others.

SMILES	Ins promoter up	HCT116 PTEN-null	Autophagy mod	L major viab	HCT116 bCat-KO	INS promoter inh
Cc1ccc(N2C(=O)C3C4C=CC(CNC(=S)N5CCN(c6ccccc6)CC5)(O4)C3C2=O)cc1 (stereo unspecified)	0.56	.	i	-4	.	.
Cc1ccc(NS(=O)(=O)c2ccc3c(c2)C(=O)c2ccccc2C3=O)c(C)c1	0	83	i	-3	83	-42
COc1ccc(S(=O)(=O)N2Cc3ccccc3CC2C(=O)Nc2ccc3c(c2)OCO3)cc1 (stereo unspecified)	0.45	72	i	19	86	17
CCN(CCC(=O)Nc1ccc(Br)c(C)c1)Cc1ccccc1	-1.1	56	i	92*	55	-6
Cc1cccc(NC(=O)/C(C#N)=C\c2cc(C)n(-c3ccc(C(=O)O)cc3)c2C)c1	-0.6	.	i	-8	.	-21
C=CCOc1cccc(/C=C2\C(=O)N(Cc3ccc(C)cc3)C(C)=C2C(=O)OC)c1	.	42	i	92*	36	.
COCCCNC(=O)Cn1c(=O)n(CCCCCC(=O)Nc2ccccc2)c(=O)c2sccc21	0.07	95	i	50*	99	17
COc1ccc(C)cc1S(=O)(=O)Nc1cccc(Cl)c1	.	90	i	99*	87	18
O=C(COC(=O)CN1C(=O)C2CCCCC2C1=O)Nc1ccc(S(=O)(=O)N2CCOCC2)cc1 (stereo unspecified)	-0.2	87	i	57*	84	17
CC(C)C[C@H](NC(=O)c1nc[nH]c1C(=O)N1CCN(c2ccccc2)CC1)C(=O)OC(C)(C)C	-0.84	.	.	.	.	.
CCCNC(=O)c1cc(C)no1	0.5	98	i	-5	96	13
O=C1C(Cl)=C(NCCCN2CCOCC2)C(=O)N1CCc1ccccc1	0.23	87	i	97*	92	-20
COc1cc(C(=O)O/N=C2\CCCc3c2ccc(OC)c3[N+](=O)[O-])cc(OC)c1OC	-0.7	78	i	-5	70	-38
CCOC(=O)C1CCCN(c2cc(C)nc3cc(-c4ccc(F)cc4)nn23)C1 (stereo unspecified)	-0.34	58	i	3	64	.
Cc1ccc(NS(=O)(=O)c2ccc(NC(=O)c3cccc(NC(=O)C(C)C)c3)cc2)cc1	0.25	55	i	56*	51	19
CCOc1ncccc1C(=O)OCc1ccccc1	0.26	94	i	-4	104	0
Cc1ccc(-n2c(C)cc(C)c(C#N)c2=O)cc1C	-0.72	.	i	-4	.	0
O=C(/C=C/c1ccccc1)NC(=S)NNC(=O)Cc1cccs1	.	65	i	23	59	69
COc1ccc(C(=O)Nc2cccc(OC(=O)c3ccc(C)c(C)c3)c2)cc1	0.4	70	i	-2	86	.
Cc1occc1C(=O)Nc1nn[nH]n1	0.65	108	i	-3	109	92*
Cc1c(CCOC(=O)C23CC4CC(CC(C)(C4)C2)C3)sc[n+]1Cc1ccccc1	-1.1	5	i	100*	2.9*	.
CCc1ccc(OCC(O)CN2CCN(c3ccccc3)CC2)cc1 (stereo unspecified)	0.23	96	i	94*	89	.
COc1ccc(OC)c(C(c2nnnn2C2CCCC2)N2CCN(c3ccccc3)CC2)c1 (stereo unspecified)	-2.6	80	i	97*	74	.
Cc1cc(C)nc(NC(=O)CSc2nnnn2-c2ccccc2)n1	0.42	96	i	1	106	11
CCC(=O)Nc1ccc(S(=O)(=O)NCCc2ccccc2)cc1	.	91	i	6	92	-33
SMILES	Ins promoter up	HCT116 PTEN-null	Autophagy mod	L major viab	HCT116 bCat-KO	INS promoter inh
CCN(CC)C(=O)Cn1c(=O)c2ccccc2n2c(=S)sc(-c3cccc(C)c3)c12	1.4	43	+	1	44	.
Cc1ccc(CNC(=O)C2(NC(=O)Nc3ccc(C)cc3)CCCCC2)cc1	0.62	31	i	18	16	-61
O=C(CCN1Cc2ccccc2C1)c1ccc2c(c1)OCCO2	0.05	80	i	83*	77	-23
CC(=O)C1=C(C)NC(SCC(=O)c2ccc(Cl)cc2Cl)=C(C#N)C1c1ccco1 (stereo unspecified)	-1.1	50	i	61*	61	7
COc1cccc(/C=N/Nc2cc(-n3nc(C)cc3-c3ccccc3)ncn2)c1O	0.08	3.5*	i	67*	3.8*	-19
COc1ccccc1N1CCN(C(=S)Nc2ccc3nc(N4CCOCC4)cc(C)c3c2)CC1	1.5	.	i	53*	.	9
O=[N+]([O-])c1ccc(Nc2ccccc2)nc1	-0.66	97	i	56*	98	54
Cc1ccccc1NC(=O)/C=C/c1ccc([N+](=O)[O-])s1	?	1.4*	+	82*	2.0*	.
COc1ccc(C(=O)CSc2nnc(-c3cc4ccccc4cc3O)n2Cc2ccco2)cc1	0.56	24	i	69*	30	.
CCc1ccc2[nH]c(=O)c(CN(CCN3CCCC3)C(=O)NC3CCCCC3)cc2c1	-1.5	47	i	27	62	-23
Nc1nc(C(=O)N2CCOCC2)nn1S(=O)(=O)c1ccc(Cl)cc1	-0.19	102	i	-6	95	-390
CC1(C)Cc2c(ccc3ccccc23)C(c2cc3ccccc3oc2=O)=N1	4.2*	79	i	0	80	17
OC(COCc1ccccc1)CN1CCN(Cc2ccc3c(c2)OCO3)CC1 (stereo unspecified)	0.06	.	i	90*	.	.
CC(C)(C)c1ccccc1OCCOCCN1CCCCCC1	-1	.	i	96*	.	.
Cc1ccc(N=Cc2c(O)n(-c3ccc4c(c3)OCO4)c(=O)c3ccccc23)cc1	.	8	+	3	48	52
Cc1nnc(Nc2ccc(O)cc2)[nH]c1=O	-0.6	.	i	-6	.	.
COc1ccc(CC(=O)N2CCN=C2SC)cc1OC	-0.26	.	i	-2	.	.
COc1ccc(S(=O)(=O)N2CCOCC2)cc1NC(=O)CO/N=C/c1ccccc1OC(F)F	0.33	89	i	7	93	31
CC(=O)Nc1ccc(OCCOc2ccc([N+](=O)[O-])cc2)cc1	0.06	.	.	.	.	.
Cc1sc2nc(SCC(=O)NCc3cccs3)[nH]c(=O)c2c1C	0.23	85	i	-7	78	91*
Cc1cc(-c2n[nH]c(=S)n2/N=C/C(Cl)=C/c2ccccc2)n[nH]1	.	2.2*	i	70*	5.0*	.
O=C(COc1ccc(Cl)cc1)N(Cc1ccccc1)c1nc(-c2ccccc2)cs1	0.08	99	i	-2	89	2
